# Source: the supplement of paper PMC11006884
# The full data set covers some 6,500 targets. This sample favours those with a hit. About 2% of all pairs of compound and target were hits.
# Compound: COC(=O)C#Cc1ccccc1 [methyl 3-phenylpropiolate]
# Assay: log2 ratio of iodoacetamide-alkyne labeling of the cysteine site, DMSO over compound (competition); higher = stronger covalent engagement of the cysteine by the compound, active = 1 or more
# Details: 500 µM; treatment time 1 h; system: HEK293T cell lysate
# Method in brief: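 HEK293T lysate (2 mg/mL) was treated with DMSO or electrophile (500 µM, 1 h, ambient temperature), then iodoacetamide alkyne (1 h), clicked to sCIP-TMT reagents, pooled, trypsin-digested overnight at 37 °C, streptavidin-enriched and acid-eluted. Peptides were run on Orbitrap Eclipse LC-MS/MS with FAIMS and quantified in FragPipe. The log2 competition ratio per cysteine is mean control-channel over mean compound-channel reporter intensity. Duplicate channels and three replicates were used, and cysteines quantified in only one replicate were excluded.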
# UniProt Q96HA1, sequence (Q96HA1 whole entry, looked up): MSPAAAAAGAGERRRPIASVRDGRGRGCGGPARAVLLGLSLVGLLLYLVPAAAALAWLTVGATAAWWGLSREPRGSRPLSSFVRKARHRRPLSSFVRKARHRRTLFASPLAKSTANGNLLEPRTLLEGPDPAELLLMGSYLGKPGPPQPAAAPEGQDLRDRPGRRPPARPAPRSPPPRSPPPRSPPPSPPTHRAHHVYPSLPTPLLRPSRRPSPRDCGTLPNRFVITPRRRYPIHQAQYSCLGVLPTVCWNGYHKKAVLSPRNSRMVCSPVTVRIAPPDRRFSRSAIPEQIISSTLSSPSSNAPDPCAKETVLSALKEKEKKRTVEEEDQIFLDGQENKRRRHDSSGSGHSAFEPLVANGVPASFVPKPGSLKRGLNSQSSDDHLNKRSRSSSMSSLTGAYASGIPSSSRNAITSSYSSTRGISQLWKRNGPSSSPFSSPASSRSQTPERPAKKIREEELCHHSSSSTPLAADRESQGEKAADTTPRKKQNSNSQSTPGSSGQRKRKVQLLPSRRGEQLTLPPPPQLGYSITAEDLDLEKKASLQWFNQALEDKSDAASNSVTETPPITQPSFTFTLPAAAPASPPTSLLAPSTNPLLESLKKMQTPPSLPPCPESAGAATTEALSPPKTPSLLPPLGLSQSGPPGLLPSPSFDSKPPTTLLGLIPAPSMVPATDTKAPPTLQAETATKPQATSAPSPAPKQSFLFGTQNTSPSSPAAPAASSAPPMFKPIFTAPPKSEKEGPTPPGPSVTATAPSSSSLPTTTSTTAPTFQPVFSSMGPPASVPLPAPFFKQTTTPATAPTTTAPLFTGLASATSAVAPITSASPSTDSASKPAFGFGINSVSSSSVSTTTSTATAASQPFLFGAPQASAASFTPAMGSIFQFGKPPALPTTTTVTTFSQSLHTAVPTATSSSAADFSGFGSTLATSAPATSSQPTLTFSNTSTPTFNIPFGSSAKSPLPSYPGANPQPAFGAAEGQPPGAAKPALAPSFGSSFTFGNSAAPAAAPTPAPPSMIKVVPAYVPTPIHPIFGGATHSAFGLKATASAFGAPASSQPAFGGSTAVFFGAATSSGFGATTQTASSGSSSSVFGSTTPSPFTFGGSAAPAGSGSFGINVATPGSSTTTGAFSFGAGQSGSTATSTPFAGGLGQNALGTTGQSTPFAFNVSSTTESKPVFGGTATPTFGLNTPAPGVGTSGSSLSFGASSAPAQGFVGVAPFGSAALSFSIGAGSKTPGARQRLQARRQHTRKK
# UniProt Q99798, sequence (Q99798 whole entry, looked up): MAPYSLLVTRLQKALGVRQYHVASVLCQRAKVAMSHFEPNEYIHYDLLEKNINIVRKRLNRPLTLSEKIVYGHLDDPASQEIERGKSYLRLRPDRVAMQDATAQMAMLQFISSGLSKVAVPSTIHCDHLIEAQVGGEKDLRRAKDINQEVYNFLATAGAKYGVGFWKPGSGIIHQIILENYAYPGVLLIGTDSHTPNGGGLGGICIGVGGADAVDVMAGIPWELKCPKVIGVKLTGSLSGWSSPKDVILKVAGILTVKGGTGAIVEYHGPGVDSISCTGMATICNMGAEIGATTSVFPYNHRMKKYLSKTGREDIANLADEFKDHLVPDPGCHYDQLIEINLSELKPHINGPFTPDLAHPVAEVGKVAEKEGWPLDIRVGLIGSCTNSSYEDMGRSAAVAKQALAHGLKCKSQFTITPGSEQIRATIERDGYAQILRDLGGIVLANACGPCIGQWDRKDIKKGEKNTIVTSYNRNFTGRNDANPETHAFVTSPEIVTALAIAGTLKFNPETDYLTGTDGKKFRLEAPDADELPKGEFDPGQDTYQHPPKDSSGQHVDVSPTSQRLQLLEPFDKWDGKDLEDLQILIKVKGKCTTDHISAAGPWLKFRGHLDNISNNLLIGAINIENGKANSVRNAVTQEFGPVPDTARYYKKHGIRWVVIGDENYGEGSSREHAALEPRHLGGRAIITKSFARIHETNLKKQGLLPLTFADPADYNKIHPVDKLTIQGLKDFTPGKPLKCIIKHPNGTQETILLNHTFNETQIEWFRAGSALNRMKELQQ
# UniProt Q96CS3, sequence (Q96CS3 whole entry, looked up): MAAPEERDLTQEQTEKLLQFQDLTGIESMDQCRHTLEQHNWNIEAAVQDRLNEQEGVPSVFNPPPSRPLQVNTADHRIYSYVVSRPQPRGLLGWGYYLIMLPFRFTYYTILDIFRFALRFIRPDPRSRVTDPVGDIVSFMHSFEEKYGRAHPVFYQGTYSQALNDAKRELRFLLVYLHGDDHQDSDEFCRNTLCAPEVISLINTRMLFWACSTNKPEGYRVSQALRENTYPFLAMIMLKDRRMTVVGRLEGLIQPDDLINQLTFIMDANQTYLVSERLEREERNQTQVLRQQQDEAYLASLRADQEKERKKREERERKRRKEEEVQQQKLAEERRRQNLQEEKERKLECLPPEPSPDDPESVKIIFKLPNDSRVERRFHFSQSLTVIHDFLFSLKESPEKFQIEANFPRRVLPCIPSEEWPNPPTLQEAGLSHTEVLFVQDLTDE
# UniProt Q96SZ5, sequence (Q96SZ5 whole entry, looked up): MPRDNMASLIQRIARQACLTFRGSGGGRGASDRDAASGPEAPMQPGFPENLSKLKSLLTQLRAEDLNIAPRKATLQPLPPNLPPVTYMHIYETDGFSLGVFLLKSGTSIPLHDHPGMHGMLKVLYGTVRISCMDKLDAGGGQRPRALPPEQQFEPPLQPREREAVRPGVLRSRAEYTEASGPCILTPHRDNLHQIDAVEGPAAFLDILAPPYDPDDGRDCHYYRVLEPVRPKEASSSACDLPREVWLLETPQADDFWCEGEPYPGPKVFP
# UniProt Q9BQG0, sequence (Q9BQG0 whole entry, looked up): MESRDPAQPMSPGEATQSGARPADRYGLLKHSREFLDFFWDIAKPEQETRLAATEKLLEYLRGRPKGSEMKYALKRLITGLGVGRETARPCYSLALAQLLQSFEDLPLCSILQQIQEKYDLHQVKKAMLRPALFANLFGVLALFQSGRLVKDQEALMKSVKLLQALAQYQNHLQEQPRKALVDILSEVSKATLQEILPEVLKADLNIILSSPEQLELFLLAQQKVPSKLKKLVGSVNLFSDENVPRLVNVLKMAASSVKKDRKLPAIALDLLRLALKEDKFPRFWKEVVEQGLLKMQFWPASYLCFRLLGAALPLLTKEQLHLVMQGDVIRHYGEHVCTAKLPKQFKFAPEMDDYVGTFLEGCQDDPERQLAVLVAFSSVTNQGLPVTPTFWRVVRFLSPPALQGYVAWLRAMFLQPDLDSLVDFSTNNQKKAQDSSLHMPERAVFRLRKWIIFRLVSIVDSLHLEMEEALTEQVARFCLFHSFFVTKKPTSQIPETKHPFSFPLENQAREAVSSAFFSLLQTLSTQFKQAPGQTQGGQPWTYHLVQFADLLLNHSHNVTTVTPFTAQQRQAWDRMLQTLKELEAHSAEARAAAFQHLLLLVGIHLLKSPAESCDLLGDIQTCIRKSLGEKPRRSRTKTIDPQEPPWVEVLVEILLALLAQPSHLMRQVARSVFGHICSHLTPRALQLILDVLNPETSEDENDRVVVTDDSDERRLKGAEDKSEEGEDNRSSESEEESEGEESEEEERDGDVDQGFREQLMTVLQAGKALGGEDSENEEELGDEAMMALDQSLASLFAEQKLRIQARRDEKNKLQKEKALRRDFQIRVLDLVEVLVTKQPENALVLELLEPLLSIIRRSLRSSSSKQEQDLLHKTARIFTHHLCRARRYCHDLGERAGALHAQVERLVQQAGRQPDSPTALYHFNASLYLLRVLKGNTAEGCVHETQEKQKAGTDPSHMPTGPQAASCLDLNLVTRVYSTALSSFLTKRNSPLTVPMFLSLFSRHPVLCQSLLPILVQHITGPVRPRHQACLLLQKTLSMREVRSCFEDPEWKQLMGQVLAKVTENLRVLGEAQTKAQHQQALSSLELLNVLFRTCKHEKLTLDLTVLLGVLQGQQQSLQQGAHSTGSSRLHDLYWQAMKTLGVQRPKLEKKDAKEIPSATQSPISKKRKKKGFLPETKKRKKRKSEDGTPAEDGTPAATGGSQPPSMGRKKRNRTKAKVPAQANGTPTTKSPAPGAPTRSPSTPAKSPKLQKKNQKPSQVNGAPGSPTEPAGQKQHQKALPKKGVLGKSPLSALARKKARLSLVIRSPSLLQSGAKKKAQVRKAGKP
# UniProt Q96IV0, sequence (Q96IV0 whole entry): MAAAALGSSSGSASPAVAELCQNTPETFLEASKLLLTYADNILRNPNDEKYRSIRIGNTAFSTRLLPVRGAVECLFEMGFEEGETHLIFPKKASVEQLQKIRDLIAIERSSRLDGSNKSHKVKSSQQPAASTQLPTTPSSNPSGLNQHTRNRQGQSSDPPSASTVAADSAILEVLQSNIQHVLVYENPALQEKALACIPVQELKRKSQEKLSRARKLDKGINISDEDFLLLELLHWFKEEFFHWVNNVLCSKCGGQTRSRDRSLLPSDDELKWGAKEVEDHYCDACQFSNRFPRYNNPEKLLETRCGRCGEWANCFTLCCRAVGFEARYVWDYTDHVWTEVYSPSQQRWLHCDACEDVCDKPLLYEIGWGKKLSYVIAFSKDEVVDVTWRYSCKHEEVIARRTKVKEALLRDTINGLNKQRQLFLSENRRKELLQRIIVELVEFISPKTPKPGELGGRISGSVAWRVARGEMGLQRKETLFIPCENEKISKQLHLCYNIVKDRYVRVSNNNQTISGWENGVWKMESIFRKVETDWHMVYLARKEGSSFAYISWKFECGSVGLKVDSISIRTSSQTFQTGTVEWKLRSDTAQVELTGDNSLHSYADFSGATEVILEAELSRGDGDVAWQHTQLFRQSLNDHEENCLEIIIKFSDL
# UniProt Q7Z309, sequence (Q7Z309 whole entry): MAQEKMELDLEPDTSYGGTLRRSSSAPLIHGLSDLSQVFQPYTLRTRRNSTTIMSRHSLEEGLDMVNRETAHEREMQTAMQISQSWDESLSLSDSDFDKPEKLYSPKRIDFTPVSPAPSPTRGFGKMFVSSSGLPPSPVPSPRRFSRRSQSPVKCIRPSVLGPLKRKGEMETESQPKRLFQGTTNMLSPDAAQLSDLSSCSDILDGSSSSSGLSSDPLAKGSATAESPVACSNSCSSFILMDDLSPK
row,Target,log2 ratio of iodoacetamide-alkyne labeling
1,HNRNPAB C98 (UniProt Q99729),-0.0694 (inactive)
2,AKAP1 C376 (UniProt Q92667),1.15 (active)
3,POM121 C461 (UniProt Q96HA1),0.43 (inactive)
4,ADO C258 (UniProt Q96SZ5),0.15 (inactive)
5,NIPBL C1795 (UniProt Q6KC79),-0.189 (inactive)
6,MYBBP1A C942 (UniProt Q9BQG0),0.523 (inactive)
7,FAF2 C194 (UniProt Q96CS3),0.689 (inactive)
8,UBR1 C1603 (UniProt Q8IWV7),0.433 (inactive)
9,UniProt Q6PJG6_C228,1.06 (active)
10,LPCAT1 C216 (UniProt Q8NF37),0.211 (inactive)
11,LARP1 C502 (UniProt Q6PKG0),0.269 (inactive)
12,DPF1 C149 (UniProt Q92782),0.289 (inactive)
13,DNAJB14 C77 (UniProt Q8TBM8),1.08 (active)
14,CISD2 C92 (UniProt Q8N5K1),0.0262 (inactive)
15,WRNIP1 C39 (UniProt Q96S55),-0.0706 (inactive)
16,IRF2BP1 C363 (UniProt Q8IU81),0.0738 (inactive)
17,MMS19 C549 (UniProt Q96T76),1.36 (active)
18,NKAP C349 (UniProt Q8N5F7),0.496 (inactive)

row,Target,log2 ratio of iodoacetamide-alkyne labeling
1,UniProt Q9BSH4_C112,-0.152 (inactive)
2,TRUB1 C269 (UniProt Q8WWH5),0.163 (inactive)
3,NEK9 C11 (UniProt Q8TD19),1.21 (active)
4,AKAP1 C147 (UniProt Q92667),1.02 (active)
5,UniProt Q8NFC6_C2164,0.286 (inactive)
6,FLAD1 C499 (UniProt Q8NFF5),1.06 (active)
7,TMEM209 C301 (UniProt Q96SK2),0.858 (inactive)
8,ANKRD11 C1845 (UniProt Q6UB99),1.24 (active)
9,NGLY1 C197 (UniProt Q96IV0),0.0457 (inactive)
10,SLFN11 C126 (UniProt Q7Z7L1),0.146 (inactive)
11,HIST2H3A C111 (UniProt Q71DI3),0.0441 (inactive)
12,ACO2 C385 (UniProt Q99798),1.66 (active)
13,UniProt Q8N1G2_C794,0.107 (inactive)
14,UniProt Q6ZS17_C1137,0.0366 (inactive)
15,TRMT2A C463 (UniProt Q8IZ69),1.1 (active)
16,C15orf39 C367 (UniProt Q6ZRI6),1.32 (active)
17,FAM122B C155 (UniProt Q7Z309),1.05 (active)
